# The list is not random: actives were taken first. Their share in the collection is about 4.3%.
# NALP1 inh = blocks the NALP1 inflammasome reconstituted in yeast. hit rate 0.61% among 280,000. inhibition, % at 10 µM. S. cerevisiae NALP1/ASC/caspase-1 growth, X-gal OD620, 72 h; in the data active means inhibition mostly above about 24%, no sharp cut-off; inactive means mostly below about 32%
# Yeast superoxide = caloric restriction mimetics inhibiting age-related superoxide in yeast; S. cerevisiae aged cells, superoxide DHE fluorescence; stronger effect = lower value; superoxide response (% of plate mean), % at 10 µM; hit rate 0.18% among 330,000;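 active means superoxide response under a set limit, about three screen SD below normal, cut at about 65% in these data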;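 further: yeast aged for seven days with compound at 30 °C before DHE staining; 100% = average MFI of all compound-treated wells on the plate with controls excluded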
# GRIN3A LBD mod = NR3A (human) ligand-binding domain modulation; NR3A LBD differential scanning fluorimetry, Tm shift; 0% = protein alone, 100% = glycine-bound protein; Tm shift relative to glycine control, % at 25 µM; AID 1259313; hit rate 2.5% among 340,000;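 active means melting temperature shift of at least 10% of the positive control shift, at one fixed dose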
# dFosB activator = enhances mouse delta FosB homodimer DNA binding; activation, % at 25 µM; AID 493131; hit rate 0.99% among 340,000; purified delta FosB, TAMRA-CDK5 oligo fluorescence polarization; percent of positive-control signal above neutral wells;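 active means mean activation above about 17%, with every replicate also reaching it, limit read from the data, passing the limit was not always enough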
# Target sequence (P13346 whole entry, looked up): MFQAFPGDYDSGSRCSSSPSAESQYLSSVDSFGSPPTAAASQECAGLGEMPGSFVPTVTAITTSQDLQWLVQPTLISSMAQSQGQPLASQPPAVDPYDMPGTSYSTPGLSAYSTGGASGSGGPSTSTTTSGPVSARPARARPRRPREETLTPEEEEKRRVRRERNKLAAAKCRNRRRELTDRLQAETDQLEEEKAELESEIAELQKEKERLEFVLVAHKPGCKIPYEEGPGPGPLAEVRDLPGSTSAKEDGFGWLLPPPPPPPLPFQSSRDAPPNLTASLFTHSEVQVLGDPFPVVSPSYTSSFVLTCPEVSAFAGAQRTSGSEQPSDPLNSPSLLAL
# UBC13 polyUb = human UBC13 polyubiquitination inhibition | P61088 | UBC13 polyubiquitin chain formation, TR-FRET | inhibition, % at 20 µM | hit rate 0.47% among 330,000 | AID 485273; in the data active means inhibition above about 45%, passing the limit was not always enough
# Target sequence (P61088 whole entry, looked up): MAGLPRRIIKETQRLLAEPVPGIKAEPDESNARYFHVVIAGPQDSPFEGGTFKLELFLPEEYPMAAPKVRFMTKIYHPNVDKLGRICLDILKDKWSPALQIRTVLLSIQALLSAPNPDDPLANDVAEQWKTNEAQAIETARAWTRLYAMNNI
# Numbers without * were called inactive; i = inactive; ? = inconclusive; · = no result given.
SMILES,NALP1 inh,Yeast superoxide,GRIN3A LBD mod,dFosB activator,UBC13 polyUb
O=C(CSc1nnc(-c2cccs2)n1-c1ccccc1)N1CCOCC1,10.2,84.9,-0.9,4.0,2.2
C=CCn1c(=O)c2ccc(C(=O)NCc3ccccc3)cc2n(Cc2ccc(Cl)cc2)c1=O,18.3,99.5,-0.6,-2.3,-7.3
CCc1ccc(NC(=O)C(C)OC(=O)C2CCN(c3ccc(C(F)(F)F)cn3)CC2)cc1 (stereo not given),·,105.0,5.2,-8.0,2.3
Oc1ccc(N=Nc2n[nH]c(-c3ccc(Br)cc3)n2)cc1,11.0,86.8,26.9*,1.0,·
CCOC(=O)c1cc(-c2ccccc2)nn1CC1CC(c2ccc(OC)cc2)=NO1 (stereo not given),·,128.3,12.9*,0.0,-1.0
CN(Cc1c(C(=O)N/N=C/c2c(F)cccc2Cl)nnn1-c1nonc1N)c1ccccc1,6.7,99.9,14.5*,-4.5,-18.5
O=c1c(O)c(-c2ccc(O)cc2)oc2cc(O)cc(O)c12,·,103.5,13.3*,6.4,11.8
O=C(Cc1ccc(Cl)cc1)Nc1ccccc1Sc1ccccc1,17.1,101.0,15.4*,1.1,18.3
O=C(Nc1ccccc1F)c1ccc(CNS(=O)(=O)c2cccc(C(F)(F)F)c2)cc1,1.2,90.9,-0.2,-2.1,0.3
COc1ccc(N2CCN(c3cc(C)c4ccc(O)cc4n3)CC2)cc1,28.1,107.1,-2.2,0.6,1.9
O=C(CCNC(=O)C1CCN(S(=O)(=O)c2ccc(F)cc2)CC1)NCc1cccc(Cl)c1,-9.1,93.8,0.2,-12.0,1.0
Cc1cc(NC(=O)CCNS(=O)(=O)c2cc(Br)cnc2N)ccc1Br,-12.0,91.1,20.7*,-8.6,19.4
O=C(Nc1ccc(C(=O)NN2C(=O)c3ccccc3C2=O)cc1)c1ccccc1,-2.8,79.5,23.6*,2.0,7.2
N=C1C(c2ccccc2)=C(O)CN1c1cccc(S(=O)(=O)N2CCCCC2)c1,-13.6,97.8,1.1,-1.3,3.0
C[C@@H]1CN([C@H](C)CO)C(=O)c2cc(NC(=O)Nc3ccc(C(F)(F)F)cc3)ccc2O[C@H]1CN(C)S(=O)(=O)c1ccccc1,·,92.3,21.8*,-11.3,-9.9
CCCCn1c(N)c(N(CC)C(=O)C2CCCC2)c(=O)[nH]c1=O,·,108.0,0.1,3.5,10.5
COC(=O)c1cccc(NC(=O)NC(=O)c2ccccc2Cl)c1,8.4,99.4,-0.2,3.4,-4.6
COc1ccccc1NC(=O)Nc1nc(CC(=O)Nc2ccc(OC)c(OC)c2)cs1,·,106.7,17.3*,5.0,2.7
CCOC(=O)C1CCN(CC(O)COc2ccc(S(=O)(=O)N3CCCC3)cc2[N+](=O)[O-])CC1 (stereo not given),·,·,-0.5,-6.6,2.2
CC(=O)NC(CC(=O)NNC(=O)C(C)Oc1ccccc1F)c1ccccc1 (stereo not given),·,96.7,1.5,4.7,2.5
Cn1cccc1C(=O)NCc1ccccn1,·,·,-0.3,-1.7,-0.3
Cc1ccccc1-c1nc(CS(=O)(=O)CC(=O)NCCCN2CCOCC2)c(C)o1,13.0,103.1,-2.6,-10.3,-0.1
CCOC(=O)/C=C1\NC(C)(C)Cc2cc(OC)c(OC)cc21,-3.9,106.3,3.0,-6.9,3.3
Cc1cccc(-n2nnnc2SCC(=O)c2cc(C)n(CC3CCCO3)c2C)c1 (stereo not given),9.2,94.7,3.8,-4.6,-22.5
O=C(CN1CCCCCC1=O)N1CCN(S(=O)(=O)c2cccs2)CC1,23.8,87.5,-1.2,-1.0,-23.3
SMILES,NALP1 inh,Yeast superoxide,GRIN3A LBD mod,dFosB activator,UBC13 polyUb
COc1ccc(/C=C/C(=O)Nc2cc(C(F)(F)F)ccc2Cl)cc1,5.6,90.0,14.8*,-5.0,2.4
O=C(Nc1ccccc1)Nc1nc(-c2ccccc2)cs1,22.7,95.4,22.9*,-3.2,8.8
N#CCCn1cc(C(=O)Nc2ccc([N+](=O)[O-])cc2)c(-c2cc3ccccc3o2)n1,12.2,92.5,13.9*,7.7,11.5
CN(C)C(=O)/C(=C/c1cn(-c2ccccc2)nc1-c1cccc([N+](=O)[O-])c1)NC(=O)c1ccccc1,28.5,104.1,-4.3,-3.4,-4.4
COc1ccc(-c2cc(=O)c3c(O)c(OC)c(OC)c(OC)c3o2)cc1,·,·,-0.2,5.1,·
NC(=O)c1cc(Cc2ccccc2)sc1NC(=O)c1ccco1,-4.5,132.1,-9.7,75.2*,6.8
O=C(N/N=C/c1cn(-c2cccs2)nc1-c1ccccc1)c1ccccc1Br,21.6,95.2,10.8*,-4.1,-7.0
COc1cccc(Nc2nc(-c3ccc(O)cc3)cs2)c1,5.3,113.4,22.6*,1.4,10.1
CCCCn1c(N)c(N(Cc2ccccc2OC)C(=O)c2ccc(N3CCCC3=O)cc2)c(=O)[nH]c1=O,·,97.4,-1.0,-9.2,1.9
COc1ccc(OCC(=O)Nc2c3c(nn2C(C)(C)C)CS(=O)(=O)C3)cc1,6.4,118.8,-0.9,-8.1,-4.9
COc1cccc(C(=O)Nc2ccccc2)c1,3.7,99.2,25.9*,-1.7,4.6
CN(C)c1ccc(/C=C2\SC(N3CCCCC3)=NC2=O)cc1,19.3,102.1,-1.0,-9.1,-106.5
CCn1ncc(Br)c1C(=O)Nc1sc2c(c1C(=O)OC)CCC2,·,96.3,1.4,1.8,8.2
CCOc1cc2c(cc1C(C)(C)C)NC(=O)CS2,18.4,92.8,0.5,-9.5,-0.6
O=C(NC(=S)Nc1nc(-c2ccc(Br)cc2)cs1)c1ccco1,24.8,102.9,30.4*,-16.4,-1.9
COCCN1C(=S)N[C@@H](c2cccc(F)c2)C(C(=O)OC)=C1C,22.7,104.9,·,·,85.6*
COC(=O)c1ccc(NC(=O)c2ccc(NC(=O)c3ccco3)cc2)cc1,1.7,113.2,25.2*,122.1*,-1.9
COc1ccc2nc3sc(C(=O)NCCCN4CCc5ccccc5C4)cc3cc2c1,-0.9,104.8,23.2*,-8.8,11.0
O=S(=O)(Nc1ccc(O)c(Sc2nc3ccccc3s2)c1)c1ccc(Cl)cc1,-2.0,114.5,16.0*,-7.3,-2.2
COc1ccc(OCCn2nnc(-c3ccc(Cl)cc3)n2)cc1,10.5,94.5,15.5*,-2.4,-2.1
COc1ccc(CC(=O)Nc2c3c(nn2C(C)(C)C)CS(=O)(=O)C3)cc1,8.4,109.7,14.1*,-1.6,-7.1
COc1cc(CNc2cccc(F)c2)cc(Br)c1O,31.8*,83.7,4.5,-10.9,14.6
O=C(Cn1cnc2ccccc2c1=O)Nc1nc2ccccc2s1,1.2,114.5,1.9,?,-0.1
COc1cc(NS(=O)(=O)c2ccc(NC(=S)NC(=O)c3sc4cc(F)ccc4c3Cl)cc2)nc(OC)n1,22.7,91.9,17.1*,-9.2,-19.9
O=C(NCc1ccccc1F)C12CC3CC(CC(C3)C1)C2,·,103.5,1.1,-1.9,1.7
O=C(CSc1nc2ccccc2c(=O)[nH]1)Nc1ccc(N2CCOCC2)cc1,1.5,86.4,17.4*,3.3,4.7
O=C(Nc1ccncc1)Nc1ccc(F)cc1F,13.8,112.8,2.0,-15.1,5.8
O=C(COc1cccc2cccnc12)N/N=C/c1ccccc1O,-4.1,96.8,-0.1,5.4,0.2
C#CCOCCOCCOCCNc1nc(N2CCN(C(=O)[C@H]([C@@H](C)CC)n3cc([C@@H](N)CC(C)C)nn3)CC2)nc(N2CCN(C(=O)[C@H](Cc3cc4ccccc4[nH]3)n3cc([C@@H](N)C(C)CC)nn3)CC2)n1 (stereo not given in full),-5.9,·,·,·,80.8*
Cc1ccc(SCc2c(C(=O)N/N=C/c3ccoc3)nnn2-c2nonc2N)cc1,9.7,98.4,12.2*,-14.2,5.1

# Screening results as filed in PubChem BioAssay.
